Data as given in the supplement of paper PMC10646978.
± gives the standard deviation.

Legend:
Conditions in all cases: modulator concentration 10 µM
[1] = system: RAW-Dual (murine macrophage reporter line); assay: NF-kB reporter (SEAP) activity fold change vs agonist alone; higher = enhanced NF-kB activity
How it was run: (§1)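 RAW-Dual murine macrophage reporter cells were seeded at 50 000 per well in 384-well plates and pre-incubated 1 hour at 37 °C with compound pin-transferred to 10 μM final. After 1 hour, a PRR agonist was added and cells incubated overnight. Supernatant NF-κB (SEAP, QUANTI-Blue, 620 nm absorbance) and IRF (Lucia luciferase, QUANTI-Luc, luminescence) signals were divided by the mean agonist-only control on the same plate to give fold change. Two replicate plates were averaged, with errors by propagation.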

[2] = system: RAW-Dual (murine macrophage reporter line); assay: IRF reporter (Lucia luciferase) activity fold change vs agonist alone; higher = enhanced IRF activity
How it was run: as §1

[3] = system: RAW-Dual (murine macrophage reporter line); assay: viability score (confluency relative to resting cells, overnight) (fraction); higher = more viable, active = viable (0.7 or more)
How it was run: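 Overnight exposure to 10 μM final compound was carried out on RAW-Dual macrophages in 384-well plates. IncuCyte software generated two confluency masks over all wells imaged with IncuCyte. The viability score gives confluency in relation to resting cells. A compound met the cutoff if each mask exceeded 70% of resting cells.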

[4] = agonist: CpG ODN 1826 0.5 ug/mL

Row | Compound | NF-kB reporter [1, 4] | NF-kB reporter ([1]; agonist: LPS 0.1 ug/mL) | NF-kB reporter ([1]; agonist: MPLA […]) | IRF reporter ([2]; agonist: 3'3'-cGAMP 10 ug/mL) | IRF reporter ([2]; agonist: LPS 0.1 ug/mL) | IRF reporter ([2]; agonist: MPLA […]) | viability score [3]
1 | Cc1ncn(CC(=O)N2CC(Oc3cccc(C(F)(F)F)n3)C2)c(=O)c1C | 0.986 ± 0.059 | 1.09 ± 0.086 | 0.9 ± 0.08 | 0.83 ± 0.12 | 1.21 ± 0.086 | 1.25 ± 0.097 | 1 (active)
2 | COc1ccc(NCN2C(=O)c3ccccc3C2=O)c(OC)c1 | 0.844 ± 0.066 | 0.972 ± 0.058 | 1.08 ± 0.1 | 0.911 ± 0.044 | 1.42 ± 0.084 | 1.61 ± 0.21 | 0.991 (active)
3 | CCOC(=O)C1=C(C)NC2=C(C(=O)CC(C)(C)C2)C1c1ccccc1Br (configuration not stated) | 0.993 ± 0.096 | 1.07 ± 0.059 | 0.934 ± 0.056 | 0.898 ± 0.022 | 1.32 ± 0.19 | 0.975 ± 0.2 | 1.02 (active)
4 | Cc1c(Cl)ccc2c1NC(C(=O)O)C1CC=CC21 (configuration not stated) | 0.814 ± 0.045 | 1.05 ± 0.092 | 0.755 ± 0.063 | 0.615 ± 0.034 | 1.19 ± 0.091 | 1.13 ± 0.099 | 0.994 (active)
5 | Clc1ccc(Nc2nnc(Cc3ccncc3)c3ccccc23)cc1 [Prestw-1358] | 0.987 ± 0.056 | 1.07 ± 0.069 | 0.85 ± 0.07 | 0.785 ± 0.028 | 1.08 ± 0.069 | 1.1 ± 0.11 | 0.997 (active)
6 | COc1cc(Cl)cc(C=NNC(=O)c2cc(C)n[nH]2)c1O | 1.16 ± 0.09 | 0.793 ± 0.038 | 0.943 ± 0.082 | 0.785 ± 0.066 | 1.46 ± 0.088 | 1.62 ± 0.14 | 0.968 (active)
7 | CC(C)c1cc(C(=O)N2Cc3ccc(CN4CCN(C)CC4)cc3C2)c(O)cc1O | 0.0684 ± 0.0053 | 0.106 ± 0.0088 | 0.311 ± 0.052 | 0.509 ± 0.3 | 0.971 ± 0.37 | 0.991 ± 0.44 | 0.762 (active)
8 | CCOc1ccc(CN2CCN(c3cc(C)nc4c5c(C)cc(C)nc5nn34)CC2)cc1 | 0.944 ± 0.08 | 1.04 ± 0.077 | 1.02 ± 0.022 | 1.05 ± 0.1 | 1 ± 0.14 | 0.96 ± 0.26 | 1 (active)
9 | CNC(=O)Cc1cn(Cc2ccccc2)c2ccccc12 | 0.809 ± 0.19 | 1.11 ± 0.12 | 1.11 ± 0.082 | 0.947 ± 0.038 | 0.977 ± 0.11 | 1.05 ± 0.12 | 0.999 (active)
10 | CCn1c(=O)c2c(nc(/C=C/c3ccc(OC)c(OC)c3)n2C)n(CC)c1=O | 1.56 ± 0.31 | 1.27 ± 0.33 | 1.14 ± 0.094 | 0.721 ± 0.044 | 1.21 ± 0.27 | 1.32 ± 0.26 | 0.986 (active)
11 | Cc1cc(C(=O)NNCc2ccccc2)no1 [Prestw-795] | 1.09 ± 0.18 | 1.18 ± 0.11 | 0.992 ± 0.076 | 0.958 ± 0.026 | 1.06 ± 0.24 | 1.29 ± 0.14 | 0.997 (active)
12 | CCOc1ccc2nc(SC(c3ccccc3)c3ccccc3)sc2c1 | 1.01 ± 0.17 | 0.967 ± 0.099 | 0.974 ± 0.14 | 1.01 ± 0.036 | 1.2 ± 0.18 | 1.04 ± 0.31 | 0.661 (inactive)
13 | CCCc1nc2ccccc2c(NC(=O)CN2CCOCC2)c1CC.O=C(O)C(=O)O | 1.01 ± 0.078 | 1.12 ± 0.093 | 1.01 ± 0.059 | 1 ± 0.048 | 1.48 ± 0.27 | 1.16 ± 0.13 | 1 (active)
14 | COc1cc(NC(=O)NCc2nc(C)cc(N3CCOCC3)n2)cc(OC)c1 | 1.33 ± 0.32 | 1.04 ± 0.053 | 1.07 ± 0.11 | 0.886 ± 0.031 | 1.15 ± 0.14 | 1.09 ± 0.11 | 0.982 (active)
15 | COc1ccc(C(C)NC(=O)CCc2nnc3ccc(-c4ccc(C)c(C)c4)nn23)cc1OC (configuration not stated) | 1.3 ± 0.23 | 1.06 ± 0.083 | 1.4 ± 0.38 | 0.301 ± 0.14 | 0.963 ± 0.088 | 0.623 ± 0.089 | 1.01 (active)
16 | O=C1CCCC2=C1C(c1ccc(C(F)(F)F)cc1)Nc1ccc(C(=O)c3ccccc3)cc1N2 (configuration not stated) | 0.885 ± 0.08 | 1.19 ± 0.068 | 0.759 ± 0.045 | 1.55 ± 0.091 | 1.36 ± 0.14 | 1.04 ± 0.12 | 0.942 (active)
17 | O=C(CS(=O)Cc1ccco1)NC/C=C\COc1cc(CN2CCCCC2)ccn1 (configuration not stated) | 0.989 ± 0.16 | 1.02 ± 0.14 | 0.928 ± 0.052 | 0.897 ± 0.043 | 1.24 ± 0.3 | 1 ± 0.24 | 0.997 (active)
18 | COc1ccc(NC(=O)c2ccc(C(=N)N(C)C)cc2)c(C(=O)Nc2ccc(Cl)cn2)c1 | 0.892 ± 0.33 | 1.18 ± 0.061 | 1.1 ± 0.11 | 0.837 ± 0.043 | 1.05 ± 0.13 | 1.22 ± 0.26 | 0.994 (active)
19 | NC(=O)NCC(N)C(=O)O (configuration not stated) | 0.988 ± 0.082 | 1.02 ± 0.09 | 0.969 ± 0.022 | 0.959 ± 0.053 | 0.963 ± 0.12 | 1.02 ± 0.1 | 0.994 (active)
20 | CC(=NOCCCl)C(C)=NOCCCl | 0.946 ± 0.078 | 1.05 ± 0.13 | 1.21 ± 0.042 | 0.909 ± 0.15 | 1.07 ± 0.045 | 1.59 ± 0.2 | 0.585 (inactive)
21 | Cn1ccnc1Sc1nc(Nc2cccc(Cl)c2)nc(N2CCOCC2)n1 | 0.519 ± 0.045 | 1.03 ± 0.12 | 1.21 ± 0.13 | 0.474 ± 0.019 | 1.24 ± 0.14 | 1.09 ± 0.23 | 1.01 (active)
22 | Cc1cc(OC2CCN(C(=O)c3csc(C)n3)CC2)nc(C)n1 | 1.01 ± 0.051 | 1.11 ± 0.095 | 0.923 ± 0.068 | 0.954 ± 0.088 | 1.23 ± 0.12 | 1.15 ± 0.23 | 1.01 (active)
23 | Cc1cc(C(=O)N2CCC(Oc3cccc4cccnc34)CC2)c(C)o1 | 1.1 ± 0.073 | 1.1 ± 0.12 | 0.81 ± 0.066 | 1.02 ± 0.092 | 1.07 ± 0.15 | 1.07 ± 0.23 | 1.01 (active)
24 | CCOc1ccccc1NC(=O)NCc1sc(-c2ccccc2Cl)nc1C | 0.768 ± 0.19 | 1.07 ± 0.058 | 0.98 ± 0.072 | 0.89 ± 0.048 | 0.926 ± 0.17 | 0.898 ± 0.11 | 1 (active)
25 | O=S(=O)(c1ccc(F)cc1)n1cccc1 | 0.812 ± 0.065 | 0.746 ± 0.047 | 1.09 ± 0.096 | 1.02 ± 0.05 | 1.49 ± 0.087 | 1.72 ± 0.22 | 0.988 (active)
26 | c1coc(CNc2nc(-c3ccncc3)cs2)c1 | 0.857 ± 0.073 | 0.863 ± 0.13 | 1.25 ± 0.11 | 0.492 ± 0.03 | 1.12 ± 0.08 | 1.14 ± 0.097 | 0.981 (active)
